{
  "source": "PubChem BioAssay (NCI)",
  "note": "Compounds without any hit were thinned out: in the full panel of roughly 83,000, 20% have a hit.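 Cells were grown in 96-well plates and exposed to the test compound at a single concentration for 48 hours; results are reported as percent growth, with values below 10 considered active.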 A number with no mark means an inactive call. Activity calls are given as the source filed them.",
  "data": [
    {"test_system": "HT29 colon", "experiment": "NCI-60 one-dose screen, 48 h (100 = growth as untreated, 0 = no growth, -100 = all killed)", "conditions": "10 µM", "values": [
      {"smiles": "COc1cccc(O)c1O", "growth": "104%"},
      {"smiles": "CC(=O)/C(Cc1ccccc1)=N/O", "growth": "92.9%"},
      {"smiles": "C=CCNC(=O)c1ccc(OC)cc1", "growth": "129%"},
      {"smiles": "C/C(=N/NC(N)=O)c1ccco1", "growth": "99.5%"},
      {"smiles": "COCCOC(=O)c1ccc(C(C)C)cc1", "growth": "91.9%"},
      {"smiles": "C[N+](C)=c1ccc2nc3c(cc(Nc4ccccc4)c4ccccc43)oc-2c1", "growth": "52.2%"},
      {"smiles": "Cc1cccc(CO)c1", "growth": "108%"},
      {"smiles": "Nc1nc(N)c(N=Nc2ccc(C(=O)O)cc2)c(N)n1", "growth": "105%"},
      {"smiles": "COCCOCCCl", "growth": "105%"},
      {"smiles": "Nc1ncnc2[nH]ncc12", "growth": "12.3%"},
      {"smiles": "O=[N+]([O-])c1ccc(-c2ncc(-c3ccc(Br)cc3)o2)cc1", "growth": "98.3%"},
      {"smiles": "CCOC(=O)CSc1c([N+](=O)[O-])ncn1C", "growth": "104%"},
      {"smiles": "CC(C)(O)C#CC#CC(C)(C)O", "growth": "97.8%"},
      {"smiles": "COc1cc(C2NC(=O)C(C#N)=C(Nc3cccc(C)c3)S2)ccc1O", "note": "(stereo not given)", "growth": "107%"},
      {"smiles": "CCOC(=O)Nc1nn[nH]n1", "growth": "110%"},
      {"smiles": "O=C(NN=C1CCCCC1)C(=O)NN=C1CCCCC1", "growth": "98.6%"},
      {"smiles": "O=C(CCl)Nc1ccc2c(c1)C(=O)c1ccc(NC(=O)CCl)cc1C2=O", "growth": "-59.8% (active)"},
      {"smiles": "CCCCOC(=O)c1ccc(C(C)C)cc1", "growth": "94.9%"},
      {"smiles": "O=C(NC1CCCCC1)OCc1c(COC(=O)NC2CCCCC2)c(-c2ccc(Cl)c(Cl)c2)n2c1CCC2", "growth": "26.7%"},
      {"smiles": "N#CCCN(CCCN1CCOCC1)CN1C(=O)c2ccccc2C1=O", "growth": "107%"}
    ]}
  ]
}
